The test system of test [1] is Plasmodium falciparum Sir2 (PF13_0152, Sir2A). The experiment in a line: pfSir2 binders on small-molecule microarrays, primary screen, biochemical, small-molecule microarray, 635 nm fluorescence (AID 1098).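 Note: score merges spot fluorescence intensity with its signal-to-noise ratio.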 The settings on record: small-molecule microarray binding, fluorescence 635 nm; higher = more signal.
Test [2] in a line: small-molecule microarray binders of probe aDKK1, primary screen, biochemical, biotinylated probe, 635/667 nm fluorescence (AID 1099).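 Note: score merges 667nm spot fluorescence with signal to noise across triplicate slides; reference of the scale not given here.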 To be noted: higher = more signal.
The nature of test [3]: small-molecule microarray binders of probe aCHRDL2, primary screen, biochemical, biotinylated probe, 635/667 nm fluorescence (AID 1100). The settings on record: higher = more signal.
The nature of test [4]: splicing luciferase reporter signal modulators, primary screen, spliceosome inhibition project, cell-based, HEK293, splice +/- reporter (AID 1101).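 Note: HEK293 cells carrying a splicing-competent luciferase reporter gene; test concentration not given here.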 The settings on record: luminescence, 24 h, higher = more signal, called active from +8 up or from −8 down.
In test [5] the target is Fibroblast growth factor 10 (Homo sapiens) (UniProt O15520). The experiment in a line: FGF10 binders on small-molecule microarrays, primary screen, biochemical, small-molecule microarray, 635 nm fluorescence (AID 1102). The settings on record: FGF10 binding, fluorescence 635 nm, higher = more signal.
For test [6], the system named is glycogen synthase kinase-3 (GSK3A per assay name; protocol says GSK3B). The experiment in a line: GSK3 binders on small-molecule microarrays, primary screen, biochemical, small-molecule microarray, 635 nm fluorescence, GSK3A (AID 1103). Note: the record names both GSK3A and GSK3B. The settings on record: small-molecule microarray binding, fluorescence 635 nm; higher = more signal.
Test [7] concerns the target Epidermal growth factor receptor (Homo sapiens) (UniProt P00533). Briefly: EGFR binders on small-molecule microarrays, primary screen, biochemical, small-molecule microarray, 635 nm fluorescence (AID 1104).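 Note: score merges 667 nm emission intensity with spot signal to noise over triplicate slides.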 The settings on record: EGFR binding, higher = more signal.
Test [8] deals with Follistatin-related protein 3 (Homo sapiens) (UniProt O95633). The experiment in a line: FSTL3 binders on small-molecule microarrays, primary screen, biochemical, small-molecule microarray, 635 nm fluorescence (AID 1105).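 Note: score merges emission near 667 nm and signal to noise per printed spot across three slides.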 The settings on record: FSTL3 binding, higher = more signal.
In test [9] the target is Dickkopf-related protein 1 (Homo sapiens) (UniProt O94907). The experiment in a line: DKK1 binders on small-molecule microarrays, primary screen, biochemical, small-molecule microarray, 635 nm fluorescence scan (AID 1106).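 Note: score merges emission near 667 nm with signal to noise over three replicate slides.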 To be noted: DKK1 binding, higher = more signal.
The subject of test [10] is Inhibin beta A chain (activin A). Briefly: INHBA (activin A) binders on microarrays, primary screen, biochemical, small-molecule microarray, 635 nm fluorescence scan (AID 1107).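 Note: mouse activin A protein probed at 4.33 µg/mL on printed slides; score merges bound-protein fluorescence near 667 nm with spot signal-to-noise.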 The settings on record: small-molecule microarray binding, higher = more signal.

Among the data in PubChem BioAssay are composite z-score and z-score values, retold here.

Calls of active or inactive are those of the source.

Chain of Dickkopf-related protein 1 (Homo sapiens) (O94907 whole entry, looked up): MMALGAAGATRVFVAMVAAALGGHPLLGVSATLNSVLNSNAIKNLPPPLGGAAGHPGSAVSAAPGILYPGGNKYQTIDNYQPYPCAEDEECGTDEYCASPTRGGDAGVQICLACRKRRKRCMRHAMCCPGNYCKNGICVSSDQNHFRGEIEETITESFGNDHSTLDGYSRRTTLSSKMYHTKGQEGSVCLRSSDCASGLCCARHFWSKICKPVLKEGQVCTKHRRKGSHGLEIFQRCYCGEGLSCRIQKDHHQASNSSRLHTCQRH
Chain of Epidermal growth factor receptor (Homo sapiens) (P00533 whole entry, looked up): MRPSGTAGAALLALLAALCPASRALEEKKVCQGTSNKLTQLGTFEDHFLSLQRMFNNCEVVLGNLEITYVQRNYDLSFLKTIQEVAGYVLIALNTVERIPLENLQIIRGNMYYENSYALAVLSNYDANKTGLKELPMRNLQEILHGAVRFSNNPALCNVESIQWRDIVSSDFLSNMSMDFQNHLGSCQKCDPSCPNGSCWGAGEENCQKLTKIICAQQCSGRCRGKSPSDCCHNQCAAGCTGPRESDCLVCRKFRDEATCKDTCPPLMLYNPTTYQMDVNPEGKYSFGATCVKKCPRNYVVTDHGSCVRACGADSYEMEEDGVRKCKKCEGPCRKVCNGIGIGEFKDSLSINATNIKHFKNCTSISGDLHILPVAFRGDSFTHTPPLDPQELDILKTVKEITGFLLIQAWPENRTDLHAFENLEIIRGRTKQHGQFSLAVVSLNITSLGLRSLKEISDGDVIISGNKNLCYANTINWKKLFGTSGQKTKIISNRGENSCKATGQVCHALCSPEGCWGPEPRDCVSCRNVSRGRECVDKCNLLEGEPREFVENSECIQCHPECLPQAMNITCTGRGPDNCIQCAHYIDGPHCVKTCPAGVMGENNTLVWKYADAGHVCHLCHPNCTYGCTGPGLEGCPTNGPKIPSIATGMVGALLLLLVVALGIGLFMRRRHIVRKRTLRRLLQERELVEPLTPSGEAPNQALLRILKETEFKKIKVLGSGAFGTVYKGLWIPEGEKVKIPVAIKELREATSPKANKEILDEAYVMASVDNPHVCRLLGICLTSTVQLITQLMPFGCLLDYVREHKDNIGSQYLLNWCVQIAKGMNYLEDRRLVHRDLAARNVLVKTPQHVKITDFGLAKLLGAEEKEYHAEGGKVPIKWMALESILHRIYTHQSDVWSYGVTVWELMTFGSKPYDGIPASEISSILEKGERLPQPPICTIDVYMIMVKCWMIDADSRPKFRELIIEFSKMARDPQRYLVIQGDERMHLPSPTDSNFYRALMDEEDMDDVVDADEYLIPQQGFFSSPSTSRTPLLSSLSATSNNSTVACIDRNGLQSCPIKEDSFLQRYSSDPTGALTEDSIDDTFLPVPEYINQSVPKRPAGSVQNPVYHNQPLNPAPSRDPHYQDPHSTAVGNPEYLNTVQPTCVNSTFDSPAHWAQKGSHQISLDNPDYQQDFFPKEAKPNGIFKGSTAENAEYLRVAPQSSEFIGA
Chain of Follistatin-related protein 3 (Homo sapiens) (O95633 whole entry, looked up): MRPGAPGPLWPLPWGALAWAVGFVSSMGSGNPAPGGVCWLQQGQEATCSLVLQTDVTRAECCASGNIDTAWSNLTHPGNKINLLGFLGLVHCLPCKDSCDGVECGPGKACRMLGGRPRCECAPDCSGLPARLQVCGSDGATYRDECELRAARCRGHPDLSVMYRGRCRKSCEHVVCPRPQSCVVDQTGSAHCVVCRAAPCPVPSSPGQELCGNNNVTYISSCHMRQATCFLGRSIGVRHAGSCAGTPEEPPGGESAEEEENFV
Chain of Fibroblast growth factor 10 (Homo sapiens) (O15520 whole entry, looked up): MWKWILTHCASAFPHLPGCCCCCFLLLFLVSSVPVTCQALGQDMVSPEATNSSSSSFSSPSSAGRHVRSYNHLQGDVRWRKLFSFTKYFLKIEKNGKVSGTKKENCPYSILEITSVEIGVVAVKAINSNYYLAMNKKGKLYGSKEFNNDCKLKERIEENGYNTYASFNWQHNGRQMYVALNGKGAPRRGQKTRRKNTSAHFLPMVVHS

As for `COC(=O)[C@]1(Cc2ccccc2CN=[N+]=[N-])N=C(c2ccc(OCCCO)cc2)O[C@@H]1c1ccccc1CN=[N+]=[N-]`, the composite z-score was 1.14 in test [1]; -0.188 in [2]; 0.835 in test [3]; 0.468 in [5]; 0.419 in [6]; -0.267 in test [7]. In addition, the figures for the composite z-score in test [8], in test [9] and in [10] were -0.302, 0.127 and 0.721, respectively. For the same molecule, in test [4], the z-score is -0.613 (inactive).

For the molecule `O=C1c2ccccc2[C@](Cc2ccccc2I)(C(=O)NC2CC2)[C@H](c2ccc(CO)cc2)N1Cc1ccccc1Cl`, the composite z-score in test [1] was 0.453; in [2], 0.831; in [3], 0.995; in test [5], 0.652; in test [6], 1.28; in [7] it was -0.0191. Besides, the figures for the composite z-score in test [8], in test [9] and in test [10] were 0.345, 0.0978 and 1.02, respectively. Further, the z-score in test [4] is 0.119 (inactive).

Consider `CN(C)CCCCCCNC(=O)[C@@H]1C[C@@H]2C(=O)NCC(=O)N2[C@@H]1c1ccc(O)cc1`, for which the composite z-score in [1] was 1.25; in [2], -0.0528; in [3] it was -0.29; in test [5], 1.4; in test [6], 1.36; in test [7], 0.59. The composite z-score was 1.46 in test [8], 1.19 in test [9] and 0.678 in [10]. Moreover, the z-score in test [4] was -0.326 (inactive).

As to `[N-]=[N+]=NCc1ccccc1[C@H]1OC(c2ccc(OCCCO)cc2)=N[C@@]1(Cc1ccccc1N=[N+]=[N-])C(=O)N1CCCCC1`, the composite z-score stood at 1.31 in [1]; 1.11 in test [2]; 1.06 in test [3]; 1.42 in test [5]; 1.29 in [6]; 0.363 in [7]. The composite z-score in test [8] is 1.25; in test [9], 0.256; in test [10], 1.23. Besides, the z-score in test [4] is 0.532 (inactive).

On to `COCCOC(=O)N1C(=O)[C@@]2(c3cc(C#CCCO)ccc31)[C@H](C(=O)N1CCc3cc(OC)c(OC)cc3C1)[C@H]1C(=O)O[C@H](c3ccccc3)[C@H](c3ccccc3)N1[C@@H]2c1ccc(OCCO)cc1`, for which the composite z-score in test [1] is 1.19; in test [2], 0.125; in [3] it was -0.199; in [5] it was 1.37; in test [6], 1.2; in test [7], 0.846. For the same molecule, the composite z-score in test [8] came to 1.4; in [9], 0.609; in test [10] it was 0.0945. Moreover, the z-score in [4] is -0.575 (inactive).

Turning to `COC(=O)[C@@]1(Cc2ccc(F)cc2)[C@H]2c3cc(C(=O)N4CCCC4)n(Cc4ccccc4)c3C[C@H]2CN1C(=O)c1ccccc1`, the composite z-score was determined as 0.122 in test [1]; 0.411 in test [2]; 1.28 in test [3]; 0.674 in test [5]; 0.376 in [6]; 0.231 in test [7]. The composite z-score in [8] was 0.761; in test [9], -0.401; in test [10] it was 0.628. Moreover, the z-score in test [4] was -2.67 (inactive).

Regarding `COCCOC(=O)N1C(=O)[C@@]2(c3cc(C#CC4(O)CCCCCC4)ccc31)[C@H](C(=O)N1CCN(c3ncccn3)CC1)[C@H]1C(=O)O[C@H](c3ccccc3)[C@H](c3ccccc3)N1[C@@H]2c1ccc(O)cc1`, the composite z-score in test [1] was 1.27; in [2], -0.127; in test [3], 0.227; in [5], 0.45; in [6], 0.235; in test [7], 0.152. For the same molecule, the composite z-score in test [8] worked out at 0.321; in test [9] it was 0.0884; in [10], 0.921. In [4], the z-score was -0.756 (inactive).

Turning to `COC(=O)[C@@]1(Cc2ccc(F)cc2)[C@H]2c3cc(C(=O)N(C)C)n(Cc4ccc(C)c(F)c4F)c3C[C@H]2CN1C(=O)c1ccccc1`, the composite z-score was 0.0477 in test [1]; 0.871 in test [2]; 1.03 in test [3]; 0.158 in test [5]; -0.224 in [6]; 0.558 in test [7]. Further, the composite z-score in test [8] was -0.0326; in [9], -0.693; in test [10] it was 1.39. Besides, in test [4], the z-score is -0.509 (inactive).

As for `CC(C)CCC[C@@H](C)[C@H]1CC[C@@]2(C)C3=C(CC[C@]12C)[C@@]1(C)CC[C@H](OC(=O)C(C)(C)C)C(C)(C)C1CC3` (stereo not given in full), the composite z-score is -0.0682 in test [1]; -0.291 in test [2]; -0.636 in test [3]; 0.897 in [5]; 0.465 in [6]; 0.837 in [7]. Besides, the composite z-score in test [8] was 0.619; in [9], 0.683; in test [10], -0.312. Besides, the z-score in test [4] was -2.09 (inactive).

Turning to `NC(=O)NCC#Cc1ccc2c(c1)[C@]1(C(=O)N2)[C@H](c2ccc(O)cc2)N2[C@H](c3ccccc3)[C@H](c3ccccc3)OC(=O)[C@H]2[C@@H]1C(=O)NC[C@H](O)c1ccccc1`, the composite z-score in [1] is -0.227; in test [2], 0.004; in test [3] it was 0.725; in [5] it was -1.39; in test [6], -0.964; in test [7], -1.2. Also, the composite z-score is -2.26 in [8], -1.53 in test [9] and -1.82 in test [10]. The z-score in test [4] is -0.647 (inactive).

As to `COC(=O)[C@@]1(Cc2ccc(OC)cc2)[C@H]2c3cc(C(=O)N4CCCC4)n(CCc4ccc(O)c(OC)c4)c3C[C@H]2CN1C(=O)c1ccccc1`, the composite z-score is -0.0995 in [1]; 0.527 in test [2]; 1.09 in [3]; -0.317 in [5]; -0.175 in [6]; -0.481 in [7]. Further, the composite z-score in test [8] is -0.892; in test [9] it was -1.13; in test [10] it was 1.04. For the same molecule, the z-score in test [4] is -0.928 (inactive).

As to `N#Cc1ccc(NN2C(C(O)c3ccccc3)C=CC3C(=O)N(c4ccccc4)C(=O)C32)cc1` (stereo not given), the composite z-score in test [1] is 1.3; in [2], 0.313; in [3] it was 0.557; in [5] it was 0.968; in test [6] it was -0.353; in [7] it was -0.0382. Moreover, the composite z-score is 0.441 in test [8], -0.257 in [9] and 0.658 in test [10]. For the same molecule, in [4], the z-score is 1.3 (inactive).

Take `C=C(C)[C@@H]1CC=C(C(O)C2C=CC3C(=O)N(C4CCCCC4)C(=O)C3N2Nc2ccc(OC)cc2)CC1` (stereo not given in full): the composite z-score in [1] came out at 1.37; in test [2], 0.326; in [3], 0.826; in test [5] it was 1.03; in test [6], 1.31; in [7], 0.367. For the same molecule, the composite z-score in test [8] was found to be 1.37; in test [9] it was 0.21; in test [10] it was 0.918. In test [4], the z-score was -0.603 (inactive).

In the case of `CCCNC(=O)[C@@H]1c2ccccc2C(=O)N(CC23CC4CC(CC(C4)C2)C3)[C@H]1c1ccc(CO)cc1`, the composite z-score in [1] worked out at 1.6; in [2], 0.831; in test [3], 0.718; in test [5], 1.12; in [6], 1.15; in test [7] it was 0.457. Also, the composite z-score in test [8] amounted to 1.23; in [9], 1.11; in [10], 0.425. The z-score in [4] is -0.254 (inactive).
